From PubChem BioAssay (NCI)
About 79,000 compounds went through this panel and 15% of them were active in at least one assay; those are over-represented in the sample as a whole. Values without a mark were called inactive. Calls of active or inactive are those of the source. Cut-off read from the data, not from the text of the source: active = growth inhibition above about 70%; inactive = the rest.

Tests used:
[1] = NCI Yeast Anticancer Drug Screen. Data for the rad50 strain (AID 155);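 note: 0% = growth of vehicle-only cultures of the same strain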; conditions: S. cerevisiae rad50 strain growth inhibition; at 50.0 µM; stronger effect = higher value
Summary of the method: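 Cells are treated with compound, grown, and their growth is then scored against vehicle-only cultures of the same repair-deficient yeast strain.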

[2] = NCI Yeast Anticancer Drug Screen. Data for the mec2-1 strain (AID 157); conditions: S. cerevisiae mec2-1 strain, at 50.0 µM, stronger effect = higher value
Summary of the method: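 Yeast mec2-1 mutant treated with compound. Readout: growth inhibition vs vehicle controls.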

[3] = NCI Yeast Anticancer Drug Screen. Data for the sgs1 mgt1 strain (AID 161);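 note: 0% = growth of cultures given vehicle only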; conditions: S. cerevisiae sgs1 mgt1 strain, at 50.0 µM, stronger effect = higher value
Summary of the method: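 Mutant yeast exposed to compound; growth scored against vehicle-only wells.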

[4] = NCI Yeast Anticancer Drug Screen. Data for the cln2 rad14 strain (AID 165);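 note: 0% = growth equal to vehicle treated cultures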; conditions: S. cerevisiae cln2 rad14 strain, at 50.0 µM, stronger effect = higher value
Summary of the method: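 cln2 rad14 yeast strain; compound exposure; growth inhibition read vs vehicle controls.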

[5] = NCI Yeast Anticancer Drug Screen. Data for the bub3 strain (AID 167); conditions: S. cerevisiae bub3 mutant strain, at 50.0 µM, stronger effect = higher value
Summary of the method: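 Part of a panel of yeast mutants defective in DNA damage repair or cell cycle regulation. Each strain is grown with compound, and inhibition is calculated relative to solvent-treated cultures.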

[6] = NCI Yeast Anticancer Drug Screen. Data for the mlh1 rad18 strain (AID 175); conditions: S. cerevisiae mlh1 rad18 strain growth inhibition; at 50.0 µM; stronger effect = higher value
Summary of the method: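 Yeast w/ defined DNA-repair lesions; compound exposure; growth vs vehicle controls → % inhibition.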

Row | Compound | growth inhibition [1] | growth inhibition [2] | growth inhibition [3] | growth inhibition [4] | growth inhibition [5] | growth inhibition [6]
1 | O=C1C=C(Cl)C(=O)O1 | 8.85% | 10.2% | -8.8% | -9.1% | -8% | 15.6%
2 | COc1ccc(/C(O)=C/c2nc3cccc([N+](=O)[O-])c3[nH]c2=O)cc1 | 20.2% | -14.8% | 2.3% | -14.1% | -35.4% | 17.7%
3 | CNc1ncc(-c2nnnn2-c2ccccc2)c(CN(C)C)n1 | -36% | -3.05% | -3.4% | 5.1% | -3.45% | 25.2%
4 | Cn1c(-c2ccc(-c3cc(-c4cccs4)c(-c4cccs4)n3C)cc2)cc(-c2cccs2)c1-c1cccs1 | 11.7% | -15% | 14.8% | -16.9% | 1.55% | 17.8%
5 | CCCCCCC(O)CCCCCCCCCCC(=O)O (stereo unspecified) | -14.3% | 0.1% | 16.4% | -25.4% | -6.8% | 19.7%
6 | O=C(C[n+]1ccccc1)N/N=C(\Cc1nc2ccc([N+](=O)[O-])cc2[nH]c1=O)C(=O)Nc1cc(Cl)c(Cl)cc1Cl | 24.2% | 10.1% | 2.5% | -27.8% | 16.9% | 9.35%
7 | Cc1ccc(C)c(NC(=O)C(=O)C(C(=O)c2ccc3ccccc3c2)C2OC(=O)c3ccccc32)c1 (stereo unspecified) | 23.9% | 15.8% | 35.9% | 23.5% | 4.15% | 13.7%
8 | N#CCc1c(-c2ccccn2)[nH]c2ccccc12 | 9.25% | 1.35% | -3% | 18.8% | -11.2% | 12%
9 | COc1cccc2c1CC/C(=C\c1ccccn1)C2=O | 98.5% (active) | 99.1% (active) | 98.9% (active) | 97.8% (active) | 98.8% (active) | 99.2% (active)
10 | O=C(Nc1ccc(Cl)cc1)Nc1nnc(-c2ccc(-c3nnc(NC(=O)Nc4ccc(Cl)cc4)o3)cc2)o1 | 28.4% | 0.4% | 26.4% | -34.3% | 18% | 21.6%
11 | Nc1nc(SCC(=O)c2ccc(Br)cc2)c2[nH]cnc2n1 | 23.2% | 3.35% | -10.9% | 10.1% | 23.1% | 26.9%
12 | O=C1N/C(=N\OCCc2ccccc2)CC(NOCCc2ccccc2)N1 (stereo unspecified) | -0.2% | 18.8% | 2.25% | -11.6% | 40.5% | 7.5%
13 | O=C(NC12CC3CC(CC(C3)C1)C2)C(O)C(O)C(O)C(O)CO (stereo unspecified) | -16.6% | -1.75% | 20.1% | 0.9% | 5.6% | 2.65%
14 | S=C1Cc2c(-c3ccc(Br)cc3)cc(-c3ccccc3)nc2-c2ccccc2N1 | 19.9% | 14.7% | 23.4% | 20.6% | 22.9% | 23.2%
15 | c1ccc(CNCCNCc2ccccn2)nc1 | 25.4% | 7.45% | 16.1% | -61.1% | -1.15% | 16.8%
16 | CCOC(=O)NC(=O)c1cn(CCCOC(=O)CCCCCCCCC(=O)OCCCn2cc(C(=O)NC(=O)OCC)c(=O)n(C)c2=O)c(=O)n(C)c1=O | -16.4% | -25.1% | -25.2% | 6% | 4.3% | -23.7%
17 | CC1(C)CCCC/C1=N\Nc1ccc([N+](=O)[O-])cc1[N+](=O)[O-] | -29.2% | 5.2% | -2.8% | -22.2% | 1.1% | 22.1%
18 | c1ncn(Sn2cncn2)n1 | -13.2% | -6.9% | -4.25% | -23.8% | -5.9% | -0.85%
19 | Cc1ccc(S(=O)(=O)OC(c2ccccc2)C(F)(F)F)cc1 (stereo unspecified) | -4.05% | -15.6% | -7.2% | 6.9% | 2.9% | 2.85%
20 | CC1(C)C(OS(C)(=O)=O)C(C)(C)C1OS(C)(=O)=O (stereo unspecified) | 3.75% | -20.6% | 13.7% | 9.45% | 8.4% | -12.9%
21 | CCSCCC(C)(N)C(=O)O (stereo unspecified) | -7.35% | -8.85% | -12.3% | -38.7% | 2.3% | -3.7%

Row | Compound | growth inhibition [1] | growth inhibition [2] | growth inhibition [3] | growth inhibition [4] | growth inhibition [5] | growth inhibition [6]
22 | O=C1CC23CC(=O)CC2(C1)c1ccccc1C3=O (stereo unspecified) | 11.1% | -11.8% | 4.65% | 6.2% | 3.05% | 13.7%
23 | CCCCOC(=O)C(=O)C(CC(C(=O)Cc1ccccc1)c1ccccc1)C(=O)C=C(C)C (stereo unspecified) | -0.1% | -5.3% | -0.7% | -12.1% | 27.2% | -18.2%
24 | CO/C=C1/CCc2c(ccc3cc(OC)ccc23)C1=O | -1.5% | -8.75% | 10.5% | -0.8% | 3.2% | -6.55%
25 | N#Cc1cnsc1 | -4.15% | 2.65% | 4.75% | 3.55% | 12.4% | -26.8%
26 | CCOC(=O)NN(C(=O)OCC)C(C)(C)C(C)=O | 7.3% | 5.35% | 5.15% | -29.2% | 17.8% | 12.1%
27 | CCCCCCCCCCCCCCCCCCOc1c(Cl)c(Cl)c(Cl)c(Cl)c1Cl | 15.1% | -1.55% | -8.25% | -25.9% | -7.4% | -8.1%
28 | COc1cccc(NC(=S)/C(=C(/[O-])c2ccc([N+](=O)[O-])cc2)[n+]2cccc3ccccc32)c1 | 26.1% | 19.2% | 22.1% | 33.2% | 28.2% | 10.5%
29 | Nc1ccccc1CO | 3% | 2.4% | 2.25% | -0.05% | -4.65% | 7.1%
30 | NC(Cc1ccccc1)(C(=O)O)C(=O)O | -12.7% | 1.45% | -11.4% | -31.8% | -22.1% | 15.7%
31 | N#Cc1nc(CC(=O)/C=C/c2ccccc2)c(CC(=O)/C=C/c2ccccc2)nc1C#N | 3.7% | 13.7% | 8.05% | 16.3% | 1.3% | 21.3%
32 | CC(=O)O/C(=C\C(=O)[C@H]1CC[C@H]2[C@@H]3CC[C@@H]4C[C@H](OC(C)=O)CC[C@]4(C)[C@H]3C(=O)C[C@]12C)C(F)(F)F | -16.1% | 23.6% | 5.25% | 18.8% | 8.85% | -13.6%
33 | O=C(Nc1ccc(Cl)cc1)NS(=O)(=O)c1coc2cc(F)ccc2c1=O | 7% | -11.2% | -23.6% | 31.6% | 16.4% | 11.4%
34 | CCOC(=O)C1CC=CCC1C(=O)OCC (stereo unspecified) | -5.25% | -7.5% | 0.5% | 2.55% | 1.3% | -19.5%
35 | CCOC(=O)C(CCCOC1CCCCO1)(C(=O)OCC)c1ccccc1 (stereo unspecified) | 21.4% | -0.1% | -15.2% | 14.4% | 8.8% | -5%
36 | Nc1c2ccccc2nc2nccnc12 | 3.6% | 2.65% | 5.95% | 16.9% | -3% | 30.4%
37 | c1cnc2c(c1)-n1cccc1C1(CCOCC1)NN2 | -73.5% | -30.2% | -54.5% | -11.3% | -13.3% | -40.9%
38 | C(=C/c1ccc(-c2ccccc2)cc1)/c1ccc(-c2ccccc2)cc1 | -4.5% | -13.4% | 11.2% | -23.3% | 24.4% | -2.45%
39 | CC(C)=CCc1c(O)ccc2ccc(=O)oc12 | 21.6% | 20.1% | 10.2% | 17.9% | 7.3% | 29.4%
40 | CC(=O)Oc1ccc(/C=C/c2ccccn2)cc1 | 6.6% | -1.75% | -1.5% | -55.1% | 3.75% | 15.3%
41 | CCOc1ccc(/C=C2/C(=O)N(/C=C3/C(=O)Oc4ccccc4C3=O)C(=NC(C)=O)N2C)cc1 | 8.75% | -13% | -10.8% | 12.7% | -1.85% | 2.35%
